For some of these results: Entries with a potency or affinity are not part of this list.
Experiments:
Design in all cases: scale not given: direction of the effect not stated beside the values
[1] = molecular target: Protein translocase subunit SecA (Escherichia coli (strain K12)) (UniProt P10408); experiment: Assay to Identify E. coli SecA ATPase Inhibitors; assay type: functional; settings: 30 µM
[2] = molecular target: T1, Ubiquitin-activating enzyme e1, putative (Leishmania donovani (strain BPK282A1)) (UniProt E9BSI1); experiment: Leishmania donovani Ubiquitin Activating Enzyme (LdE1); assay type: functional; settings: 30 µM
T1 sequence (whole entry): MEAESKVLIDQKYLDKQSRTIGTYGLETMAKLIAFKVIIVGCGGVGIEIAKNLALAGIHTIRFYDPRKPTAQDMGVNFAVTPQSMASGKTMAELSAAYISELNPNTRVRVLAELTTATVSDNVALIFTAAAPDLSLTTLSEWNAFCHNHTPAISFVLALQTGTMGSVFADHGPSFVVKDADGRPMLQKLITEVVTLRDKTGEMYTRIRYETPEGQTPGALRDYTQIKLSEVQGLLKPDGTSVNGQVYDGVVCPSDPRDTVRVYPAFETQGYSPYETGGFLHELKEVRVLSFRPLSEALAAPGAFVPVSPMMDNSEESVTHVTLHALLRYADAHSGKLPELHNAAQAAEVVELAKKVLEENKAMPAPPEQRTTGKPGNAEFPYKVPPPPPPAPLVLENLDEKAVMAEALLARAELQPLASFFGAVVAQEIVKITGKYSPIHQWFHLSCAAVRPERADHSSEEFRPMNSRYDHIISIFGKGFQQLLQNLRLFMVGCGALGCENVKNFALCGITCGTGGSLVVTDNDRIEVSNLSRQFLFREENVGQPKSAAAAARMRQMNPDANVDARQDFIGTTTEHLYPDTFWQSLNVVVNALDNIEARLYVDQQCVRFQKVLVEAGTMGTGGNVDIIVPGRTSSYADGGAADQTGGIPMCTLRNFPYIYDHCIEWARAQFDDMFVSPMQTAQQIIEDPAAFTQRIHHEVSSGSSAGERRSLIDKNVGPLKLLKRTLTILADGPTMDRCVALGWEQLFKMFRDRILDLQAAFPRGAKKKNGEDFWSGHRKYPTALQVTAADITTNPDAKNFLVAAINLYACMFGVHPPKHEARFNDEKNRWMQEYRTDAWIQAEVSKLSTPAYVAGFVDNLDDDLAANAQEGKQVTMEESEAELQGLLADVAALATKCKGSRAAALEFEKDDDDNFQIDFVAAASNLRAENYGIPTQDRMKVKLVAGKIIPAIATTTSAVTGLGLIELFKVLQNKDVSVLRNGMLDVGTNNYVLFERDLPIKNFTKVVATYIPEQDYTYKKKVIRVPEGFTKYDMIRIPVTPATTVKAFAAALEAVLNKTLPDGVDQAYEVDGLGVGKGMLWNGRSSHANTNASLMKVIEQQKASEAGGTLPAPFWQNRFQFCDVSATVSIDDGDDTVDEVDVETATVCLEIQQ

[3] = molecular target: AMP-activated protein kinase, AMPK (Homo sapiens) (UniProt P54646+O43741+P54619+Q9UGJ0+Q9Y478+Q13131+Q9UGI9); experiment: AMP-dependent Kinase enzyme assay. An in vitro enzyme assay that detects ADP turnover that is directly proportional to AMPK activity. This uses naive AMPK that is activated during the assay with MK-8722; assay type: functional; settings: 30 µM
[4] = molecular target: Sialic acid-binding Ig-like lectin 9 (Homo sapiens) (UniProt Q9Y336); experiment: Hs-Siglec9 ALPHAscreen SOP 20170721; settings: 10 µM
Sequence of Sialic acid-binding Ig-like lectin 9 (Homo sapiens) (Q9Y336 whole entry): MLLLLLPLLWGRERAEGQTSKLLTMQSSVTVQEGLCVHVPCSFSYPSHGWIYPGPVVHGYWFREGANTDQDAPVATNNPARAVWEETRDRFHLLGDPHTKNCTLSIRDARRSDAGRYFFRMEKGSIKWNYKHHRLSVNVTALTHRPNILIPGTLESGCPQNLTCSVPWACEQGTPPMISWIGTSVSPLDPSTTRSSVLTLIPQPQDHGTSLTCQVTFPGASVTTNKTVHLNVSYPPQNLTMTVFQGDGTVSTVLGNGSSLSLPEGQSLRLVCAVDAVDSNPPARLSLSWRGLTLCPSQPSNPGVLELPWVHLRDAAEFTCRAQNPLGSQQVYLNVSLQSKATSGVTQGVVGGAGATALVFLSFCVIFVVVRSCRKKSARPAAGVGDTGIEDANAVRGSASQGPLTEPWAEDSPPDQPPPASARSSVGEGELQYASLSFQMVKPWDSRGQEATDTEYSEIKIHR

Trypanosoma cruzi = experiment: Trypanosoma cruzi phosphomannomutase and mannose-1-phosphate guanylyltransferase assay; assay type: functional; settings: 10 µM
[5] = molecular target: T2, Arginase-2, mitochondrial (Homo sapiens) (UniProt P78540); experiment: in vitro enzyme assay to detect the production of urea directly proportional to the activity of Arginase II; assay type: functional; settings: 33.3 µM; note: in the data most compounds retested in dose-response had high values
T2 sequence (whole entry): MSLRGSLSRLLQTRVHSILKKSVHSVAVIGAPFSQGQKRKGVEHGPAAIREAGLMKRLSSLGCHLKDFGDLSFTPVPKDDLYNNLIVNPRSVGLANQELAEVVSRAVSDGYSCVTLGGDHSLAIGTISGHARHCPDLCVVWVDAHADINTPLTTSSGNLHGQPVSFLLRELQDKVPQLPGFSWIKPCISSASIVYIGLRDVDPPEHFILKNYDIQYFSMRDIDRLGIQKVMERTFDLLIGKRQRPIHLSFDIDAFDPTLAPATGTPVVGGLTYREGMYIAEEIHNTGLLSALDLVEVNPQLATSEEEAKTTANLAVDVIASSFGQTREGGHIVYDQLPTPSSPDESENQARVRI

[6] = molecular target: T3, Proteasome subunit beta (Trypanosoma cruzi) (UniProt O96673); experiment: Trypanosoma cruzi proteasome chymotrypsin-like activity (TcProtChymo) assay.; note: in the data most compounds retested in dose-response had high values; assay type: functional; settings: 9.37 µM
T3 sequence (whole entry): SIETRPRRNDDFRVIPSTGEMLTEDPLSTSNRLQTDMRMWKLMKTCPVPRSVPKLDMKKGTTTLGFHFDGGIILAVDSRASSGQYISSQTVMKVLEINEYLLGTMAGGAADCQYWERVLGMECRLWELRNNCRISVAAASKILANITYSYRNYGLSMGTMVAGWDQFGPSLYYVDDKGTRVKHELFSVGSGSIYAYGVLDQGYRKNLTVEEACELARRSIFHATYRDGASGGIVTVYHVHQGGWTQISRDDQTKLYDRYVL

Homo sapiens = species: Homo sapiens; experiment: To identify inhibition of the IFN signalling (Jak-Stat) pathway via expression of an eGFP reporter gene under the control of an IFN-stimulated response element (ISRE) containing MxA promoter.; assay type: functional; settings: 30 µM
[7] = molecular target: T4, Tyrosyl-tRNA synthetase, putative (Trypanosoma cruzi (strain CL Brener)) (UniProt Q4DSP6); experiment: Trypanosoma cruzi tyrosyl tRNA synthetase (TcYRS) _High Tyrosine SOP; assay type: functional; settings: 30 µM; note: in the data most compounds retested in dose-response had high values
T4 sequence (whole entry): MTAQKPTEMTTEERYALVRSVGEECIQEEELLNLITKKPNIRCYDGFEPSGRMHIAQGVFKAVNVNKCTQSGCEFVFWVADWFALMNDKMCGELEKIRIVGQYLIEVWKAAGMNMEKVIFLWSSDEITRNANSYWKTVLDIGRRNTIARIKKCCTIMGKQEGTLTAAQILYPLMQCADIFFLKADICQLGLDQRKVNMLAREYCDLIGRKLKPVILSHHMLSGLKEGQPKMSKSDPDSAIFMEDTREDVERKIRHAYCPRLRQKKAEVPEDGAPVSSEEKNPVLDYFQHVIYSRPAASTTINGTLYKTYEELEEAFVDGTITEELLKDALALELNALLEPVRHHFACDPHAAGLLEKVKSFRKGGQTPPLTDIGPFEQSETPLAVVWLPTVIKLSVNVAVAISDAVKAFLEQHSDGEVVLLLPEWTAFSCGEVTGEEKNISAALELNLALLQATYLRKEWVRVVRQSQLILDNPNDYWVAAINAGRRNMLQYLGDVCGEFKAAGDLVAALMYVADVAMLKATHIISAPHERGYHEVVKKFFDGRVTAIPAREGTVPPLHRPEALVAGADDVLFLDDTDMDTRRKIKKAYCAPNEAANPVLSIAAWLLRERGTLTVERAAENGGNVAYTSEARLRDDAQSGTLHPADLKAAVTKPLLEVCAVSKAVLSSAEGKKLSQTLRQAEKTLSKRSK

[8] = molecular target: T4, Tyrosyl-tRNA synthetase, putative (Trypanosoma cruzi (strain CL Brener)); experiment: Trypanosoma cruzi tyrosyl tRNA synthetase (TcYRS) SOP; assay type: functional; settings: 30 µM
[9] = molecular target: Chromo domain-containing protein 1 (Saccharomyces cerevisiae (strain ATCC 204508 / S288c) (Baker's yeast)) (UniProt P32657); experiment: ScCHD-1 Enzyme Inhibition Assay; assay type: functional; settings: 30 µM; note: in the data most compounds retested in dose-response had high values
Sequence of Chromo domain-containing protein 1 (Saccharomyces cerevisiae (strain ATCC 204508 / S288c) (Baker's yeast)) (P32657 whole entry, the tested form may be a part): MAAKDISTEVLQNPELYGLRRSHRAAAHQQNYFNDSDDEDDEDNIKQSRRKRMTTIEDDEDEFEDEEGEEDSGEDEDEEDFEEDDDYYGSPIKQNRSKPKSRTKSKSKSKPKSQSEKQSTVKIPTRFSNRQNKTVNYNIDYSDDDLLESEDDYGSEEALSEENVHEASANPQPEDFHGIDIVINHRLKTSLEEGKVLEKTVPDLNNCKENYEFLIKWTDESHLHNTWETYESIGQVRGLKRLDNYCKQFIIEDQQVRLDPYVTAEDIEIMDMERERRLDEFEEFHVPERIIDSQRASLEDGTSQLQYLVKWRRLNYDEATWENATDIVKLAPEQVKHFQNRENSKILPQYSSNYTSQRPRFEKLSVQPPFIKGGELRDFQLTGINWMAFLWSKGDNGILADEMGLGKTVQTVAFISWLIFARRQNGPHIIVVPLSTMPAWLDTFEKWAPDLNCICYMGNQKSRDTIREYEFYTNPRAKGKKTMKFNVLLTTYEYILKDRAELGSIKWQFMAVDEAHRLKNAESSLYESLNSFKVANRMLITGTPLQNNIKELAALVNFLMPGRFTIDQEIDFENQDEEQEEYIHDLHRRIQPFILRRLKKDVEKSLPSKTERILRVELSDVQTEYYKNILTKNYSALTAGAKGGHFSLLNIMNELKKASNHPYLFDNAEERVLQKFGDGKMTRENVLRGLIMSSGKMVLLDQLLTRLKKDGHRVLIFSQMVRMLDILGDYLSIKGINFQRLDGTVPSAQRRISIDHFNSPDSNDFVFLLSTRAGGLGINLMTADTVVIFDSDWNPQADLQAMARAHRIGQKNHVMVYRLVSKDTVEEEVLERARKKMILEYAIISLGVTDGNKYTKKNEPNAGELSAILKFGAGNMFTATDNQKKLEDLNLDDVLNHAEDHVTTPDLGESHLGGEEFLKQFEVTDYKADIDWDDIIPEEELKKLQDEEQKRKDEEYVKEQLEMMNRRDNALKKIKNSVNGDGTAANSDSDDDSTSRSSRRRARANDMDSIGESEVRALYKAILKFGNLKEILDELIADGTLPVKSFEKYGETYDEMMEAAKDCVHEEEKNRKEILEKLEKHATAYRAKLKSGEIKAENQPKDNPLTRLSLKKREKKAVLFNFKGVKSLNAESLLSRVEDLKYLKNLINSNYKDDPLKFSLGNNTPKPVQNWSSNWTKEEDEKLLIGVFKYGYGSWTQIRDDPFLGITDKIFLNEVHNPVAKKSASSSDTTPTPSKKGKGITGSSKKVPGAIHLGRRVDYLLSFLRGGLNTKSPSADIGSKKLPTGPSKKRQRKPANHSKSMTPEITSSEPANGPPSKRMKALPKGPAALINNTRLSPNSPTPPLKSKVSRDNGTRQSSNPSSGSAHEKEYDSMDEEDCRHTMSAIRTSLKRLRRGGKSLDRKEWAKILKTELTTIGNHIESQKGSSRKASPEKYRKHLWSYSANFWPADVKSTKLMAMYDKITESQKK

Sequence of Protein translocase subunit SecA (Escherichia coli (strain K12)) (P10408 whole entry): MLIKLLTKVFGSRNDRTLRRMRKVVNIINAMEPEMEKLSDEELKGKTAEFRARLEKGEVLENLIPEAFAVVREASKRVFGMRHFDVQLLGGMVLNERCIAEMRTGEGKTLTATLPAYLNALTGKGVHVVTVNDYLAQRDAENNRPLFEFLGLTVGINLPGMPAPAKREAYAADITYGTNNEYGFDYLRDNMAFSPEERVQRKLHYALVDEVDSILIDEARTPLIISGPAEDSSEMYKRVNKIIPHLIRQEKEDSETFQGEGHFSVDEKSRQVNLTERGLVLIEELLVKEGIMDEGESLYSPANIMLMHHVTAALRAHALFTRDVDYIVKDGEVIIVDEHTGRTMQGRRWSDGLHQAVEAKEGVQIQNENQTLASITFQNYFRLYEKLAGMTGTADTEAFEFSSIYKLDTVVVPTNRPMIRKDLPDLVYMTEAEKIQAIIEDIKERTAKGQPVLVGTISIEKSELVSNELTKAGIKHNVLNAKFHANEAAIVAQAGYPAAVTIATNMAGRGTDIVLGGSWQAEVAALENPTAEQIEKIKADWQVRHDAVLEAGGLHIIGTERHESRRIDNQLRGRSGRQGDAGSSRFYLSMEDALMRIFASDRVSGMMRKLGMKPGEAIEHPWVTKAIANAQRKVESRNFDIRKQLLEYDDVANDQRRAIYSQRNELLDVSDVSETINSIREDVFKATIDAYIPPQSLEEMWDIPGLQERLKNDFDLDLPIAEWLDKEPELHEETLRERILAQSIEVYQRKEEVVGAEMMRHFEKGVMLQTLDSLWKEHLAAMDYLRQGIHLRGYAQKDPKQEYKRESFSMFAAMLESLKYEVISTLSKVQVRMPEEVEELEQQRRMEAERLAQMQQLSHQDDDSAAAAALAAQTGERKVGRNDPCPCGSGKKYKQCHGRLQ

Row | SMILES | Percent Effect [1] [%] | Percent Effect [2] [%] | Percent Effect [3] [%] | Percent Effect [4] [%] | Percent Effect (Trypanosoma cruzi) [%] | Percent Effect [5] [%] | Percent Effect [6] [%] | Percent Effect (Homo sapiens) [%] | Percent Effect [7] [%] | Percent Effect [8] [%] | Percent Effect [9] [%]
1 | CNc1cc(C)nc(C2CN(Cc3ccc(C)nc3)CCO2)c1 (stereo not given) | -2.49 | 4.05 | 9.63 | -3.85 | -1.19 | -0.696 | 4.84 | 0.717 | 3.23 | 3.9 | -10.8
2 | COc1ccc(C2Nc3cc(Cl)ccc3C3=NCCN32)cc1OC (stereo not given) | -5.72 | 2.67 | 2.8 | 3.39 | 3.54 | -5.83 | 13.1 | 8.26 | 4.25 | 8.97 | -11.7
3 | Cc1ncsc1C(=O)NC1CCN(Cc2ccc(C#N)cc2)CC1 | -4.4 | 18.2 | 0.609 | 12.4 | 1.12 | -2.49 | 5.74 | 32.5 | 3.88 | 12.2 | -7.46
4 | Cc1nc(C)n(C2CCCN(C(=O)c3ccc(F)cc3F)C2)n1 (stereo not given) | -3.45 | 0 | 0.572 | -0.68 | 2.73 | 24.6 | 11.2 | -8.13 | 9.9 | 18.3 | -7.11
5 | O=C(NCCN1CCC(c2cccs2)CC1)Nc1cccs1 | -5.82 | 0 | -3.98 | 20.2 | 4.7 | 1.36 | 14.6 | 10.4 | 12.9 | 17.5 | -2.26

Reference: ChEMBL document CHEMBL3988442, “University of Dundee, Small-Polar-MMV Screening Library” (2021)
